The values that follow come from PubChem BioAssay AID2315 (National Center for Advancing Translational Sciences (NCATS), 2010).

About 27,000 (9.3%) of roughly 290,000 compounds were called active. This is one part of a sample in which actives are shown more often than they occur. Unmarked numbers belong to inactive results. Cut-off read from the data, not from the text of the source: active = inhibition mostly above about 28% (no sharp cut-off); inactive = mostly below about 43%.

This test can be described thus: A qHTS for Small Molecule Inhibitors of Shiga Toxin. Note: 0% is about no effect. As to conditions: Vero cells, Shiga toxin protein synthesis inhibition reporter; at 38.7 µM, stronger effect = higher value.
With `Cc1ccc(CC2CC(=O)N(c3cc(C)ccc3C)C2=O)cc1` (stereo unspecified), the inhibition was -11.4%.

Take `Cc1cc(C(=O)NCCc2ccc(Cl)cc2)c(C)o1`: the inhibition was 87.4% (active). For `O=c1nc(N/N=C/c2ccco2)cn[nH]1`, the inhibition was 84% (active). Turning to `COc1ccc(S(=O)(=O)n2nc(C)c(S(=O)(=O)N3CCOCC3)c2C)cc1`, the inhibition was 13.2%. Consider `COCCn1c(SCC(=O)Nc2cc(Cl)ccc2OC)nc2c(c1=O)SC(C)C2` (stereo unspecified), for which the inhibition is 4.22%. Take `Cc1ccc(CN2CCC(n3nccc3NC(=O)CCCc3ccccc3)CC2)o1`: the inhibition is 21.2%. Regarding `CCOc1cc(/C=C(\C#N)c2nc(-c3cccs3)c(NC(C)=O)s2)ccc1O`, the inhibition is -0.261%. With `Cc1ccc(-n2c(C)cc(/C=N/Nc3ccc([N+](=O)[O-])cn3)c2C)c(C)c1`, the inhibition was 50.3%. The figure for `O=C(NCCc1ccccc1)c1ccc(OCCOc2ccccc2)cc1` is -1.89%. For `COC(C(=O)Nc1ccc(C(C)=O)cc1)c1ccccc1` (stereo unspecified), the inhibition is 10.3%.

As for `COc1ccc(NS(=O)(=O)c2ccc(N3CCN(CCO)CC3)c([N+](=O)[O-])c2)cc1`, the inhibition is -10.2%. With `CCCc1nc2scc(-c3ccc(C)cc3)c2c(=O)n1N`, the inhibition was 44.2%. In the case of `COc1ccc(OC)c(Nc2nc(-c3ccc(O)c(O)c3)cs2)c1`, the inhibition is 7.27%. As to `CCOC(=O)NNC(=O)c1ccc(Cl)cc1`, the inhibition is 11.6%. Turning to `COc1cccc(C2CC(c3ccccc3)=NN2S(=O)(=O)c2ccccc2)c1OC` (stereo unspecified), the inhibition is -3.39%. For the compound `O=C(Cc1ccc(Br)cc1)NCCN1CCOCC1`, the inhibition was -10.9%. Regarding `Cc1cccc(C)c1N1C(=O)CN(Cc2ccccc2)C1=S`, the inhibition is -4.26%. As for `O=C(N/N=C/c1cccnc1)c1cc2ccccc2cc1O`, the figure is 87.2% (active); as for `O=C(c1ccco1)N1CCN(C(=S)Nc2cc(F)cc(F)c2)CC1`, 35.8%. As to `Cc1ccc(S(=O)(=O)NCCSC(C)(C)C)cc1`, the inhibition is -15.2%. For `O=C(c1ccc2c(c1)N(Cc1ccc(F)cc1)C(=O)c1ccccc1S2(=O)=O)N1CCN(c2ccccn2)CC1`, the inhibition is -2.78%. For the compound `O=C(CN(C(=O)c1csnn1)c1cccc(Cl)c1)NC1CCCC1`, the inhibition was 13.6%. The figure for `CCOC(=O)C1(Cc2ccccc2C(F)(F)F)CCN(C(=O)c2cc(C)n(C)n2)CC1` is 109% (active). Regarding `Cc1ccc(SCCSc2ncccn2)cc1`, the inhibition is 38.6% (active).

`c1csc(-c2cn3c(n2)SCC3)c1`: the inhibition is 16.5%.

With `CN(CC(=O)Nc1ccc(F)cc1)C(=O)c1ccc(-c2ccc(Cl)cc2)o1`, the inhibition was 5.28%.
